The GenesisPotency data set
Screen size: about 290,000 compounds; about 3,000 (1%) were called active. Cut-off read from the data, not from the text of the source: active = inhibition mostly above about 36% (no sharp cut-off); inactive = mostly below about 34%. The full list was thinned out, with actives kept by preference.

biological target: T1, Nucleotide-binding oligomerization domain-containing protein 1, Homo sapiens (UniProt Q9Y239); test: NOD1 signaling inhibitors, primary screen, cell-based, luminescence, uHTS (AID 1578)
T1 sequence (whole entry): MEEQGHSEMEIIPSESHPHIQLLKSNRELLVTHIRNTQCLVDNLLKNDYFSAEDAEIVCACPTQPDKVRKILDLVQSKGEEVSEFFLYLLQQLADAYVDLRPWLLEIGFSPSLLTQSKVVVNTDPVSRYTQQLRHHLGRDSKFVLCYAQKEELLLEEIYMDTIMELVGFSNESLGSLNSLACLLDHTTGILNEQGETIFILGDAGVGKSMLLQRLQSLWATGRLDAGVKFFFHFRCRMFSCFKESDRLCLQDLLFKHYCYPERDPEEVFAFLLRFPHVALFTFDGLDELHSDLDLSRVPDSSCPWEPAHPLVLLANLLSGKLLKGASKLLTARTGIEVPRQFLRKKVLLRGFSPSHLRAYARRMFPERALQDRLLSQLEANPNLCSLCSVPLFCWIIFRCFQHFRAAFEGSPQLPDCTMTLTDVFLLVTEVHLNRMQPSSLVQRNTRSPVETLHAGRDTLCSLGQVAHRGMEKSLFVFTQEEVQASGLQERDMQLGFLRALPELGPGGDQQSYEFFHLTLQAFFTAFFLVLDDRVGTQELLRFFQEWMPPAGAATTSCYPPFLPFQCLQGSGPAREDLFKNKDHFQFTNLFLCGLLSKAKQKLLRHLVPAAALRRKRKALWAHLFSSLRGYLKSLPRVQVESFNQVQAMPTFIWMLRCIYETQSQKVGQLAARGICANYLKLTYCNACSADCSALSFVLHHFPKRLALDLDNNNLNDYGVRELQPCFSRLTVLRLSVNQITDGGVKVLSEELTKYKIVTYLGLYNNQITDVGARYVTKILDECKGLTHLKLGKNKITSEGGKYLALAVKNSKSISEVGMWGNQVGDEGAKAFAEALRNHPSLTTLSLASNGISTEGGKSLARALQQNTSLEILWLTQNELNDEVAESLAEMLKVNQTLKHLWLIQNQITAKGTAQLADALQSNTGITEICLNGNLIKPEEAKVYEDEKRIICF

outcome, active:
Cc1sc2nc(CSc3ccccc3)nc(N3CCC(C(N)=O)CC3)c2c1C
O=C(Cn1ncc(Cl)c(Cl)c1=O)N1CCc2ccccc21
C/C(=N\NC(=O)c1ccc(Cl)c(Cl)c1)c1ccccn1
O=C(CCCc1nc(-c2ccc(Cl)cc2)no1)NC1CCCCC1
O=C(Nc1ccc(S(=O)(=O)N2CCCCC2)cc1)c1ccc(CN2CCc3ccccc3C2)cc1
Cn1c(=NC(=O)CCl)sc2ccccc21
O=C(CCl)N(Cc1cc(=O)[nH]c2ccccc12)c1ccccc1
CCCc1ccc(-c2c(C)sc(NC(=O)c3ccnn3C)c2C#N)cc1
COc1ccc2c(C#N)c3ccccn3c2c1
Cc1nc(N)c(C#N)c(-c2cccnc2)c1-c1ccccc1
COc1ccc(OC)c(/C=C/c2ccc3cccc(O)c3n2)c1
Cc1cccc(Cc2cnc(N3C(=N)SC(C)C3=O)s2)c1 (centres undefined)
COc1ccc(N(C(=O)CCl)C(C(=O)NC2CCCCC2)c2cccnc2)cc1 (centres undefined)
COc1cccc(N(C(=O)CCl)C(C(=O)NCCc2ccccc2)c2cccs2)c1 (centres undefined)
COc1cccc(C(=O)Oc2c(Br)cc(Br)cc2/C=N/NC(=O)c2cc(C)[nH]n2)c1
CCOC(=O)c1csc(Nc2nc3ccc(F)cc3s2)n1
COc1cccc(NS(=O)(=O)c2ccc3c(c2)CCN3C(C)=O)c1
C=CCn1c(SCC(=O)Nc2sccc2C(N)=O)nc2sc(CC)cc2c1=O
COc1ccc(NC(=O)/C(Cl)=C(/Cl)S(=O)(=O)Cc2ccccc2)cn1
CCn1c(Oc2ccccc2F)nc2c1c(=O)n(C)c(=O)n2C
Clc1ccccc1C1=Nn2c(nnc2-c2ccncc2)SC1
O=[N+]([O-])c1ccccc1S(=O)(=O)Nc1cccc2cccnc12
O=C(CSc1n[nH]c(-c2ccccn2)n1)Nc1ccc(Cl)cc1
O=C(N/N=C/c1ccccn1)c1cc(-c2ccc(Cl)cc2)nc2ccccc12
O=C(N/N=C(\c1ccccc1)c1cccnc1)c1cccc(F)c1
Cc1ccc(-n2nc3c(=O)n(C(C)C(=O)NCCCc4ccccc4)nc(C)c3c2C)cc1 (centres undefined)
O=C(Nc1nc2ccc([N+](=O)[O-])cc2s1)c1ccc(S(=O)(=O)N2CCCc3ccccc32)cc1
Cc1ccc(CS(=O)(=O)c2ccc(C(=O)N3CCN(c4ccccn4)CC3)cc2[N+](=O)[O-])cc1
O=S1(=O)C=C(Sc2nc3ccccc3s2)c2ccccc21
COc1ccc(CNc2ncnc3ccccc23)cc1
CCOC(=O)c1c(-c2ccccc2)oc2cc(Br)c(O)c(C=O)c12
Cn1c(=O)c(C#N)c(-c2ccc(F)cc2)c2cc(C(=O)c3cc(Cl)cc(Cl)c3O)cnc21
O=C(Nc1ccccc1C(=O)O)c1cc(S(=O)(=O)N2CCCCC2)c(Cl)cc1Cl
COc1ccc(Nc2cc(Nc3cc(OC)c(OC)c(OC)c3)ncn2)cc1
CC(=O)c1c(C)[nH]c(C(=O)COC(=O)c2cccc(S(=O)(=O)N(C)c3ccccc3)c2)c1C
CN(CC1CCCO1)S(=O)(=O)c1ccc(C(=O)Nc2nc3cc4c(cc3s2)OCO4)cc1 (centres undefined)
O=C(Nc1nc(-c2ccccn2)cs1)c1cc(Cl)ccc1[N+](=O)[O-]
Cc1ccc(S(=O)(=O)CC#CCOC(=O)c2ccc([N+](=O)[O-])cc2)cc1
Cc1ccc(C(C)C)c(OCc2ccc(C(=O)N/N=C/c3ccc(C(=O)O)cc3)cc2)c1
CC1=C(CO)C(=O)OC([C@@H](C)C2CC[C@H]3C4C[C@H]5O[C@]56[C@@H](O)C=CC(=O)[C@]6(C)C4CC[C@]23C)C1 (some centres undefined)
O=C(Nc1ccc(Oc2ccccc2)cc1)C1CCN(c2c3c(nc4ncnn24)CCC3)CC1
Cc1ccc(C(=O)Sc2cccccc2=O)cc1
Cc1ccc(-c2csc(NC(=O)C3=NN(c4ccccc4)C(=O)CC3)n2)cc1
Cc1cc(C)c(C(=O)/C=C/c2ccc(C(C)C)cc2)c(=O)[nH]1
Cc1csc2ncnc(N3CCN(S(=O)(=O)c4cccc(C(F)(F)F)c4)CC3)c12
O=[N+]([O-])c1ccc(NC(=S)NCc2ccc(F)cc2)cc1
CCOC(=O)c1ccc(NC(=O)c2ccc(C)c(S(=O)(=O)N3CCOCC3)c2)cc1
COc1ccc(-n2cnc3ccccc32)cc1
COc1ccccc1-c1nnc(Nc2nc3c(OC)cccc3s2)o1
Cc1ccccc1NC(=O)/C=C/c1ccc([N+](=O)[O-])s1
Cc1ccc(CSC(Nc2ccc(F)cc2)=C(C#N)C#N)cc1
O=C(Oc1c(Cl)cc(Cl)c2cccnc12)c1ccco1
Nc1ncnc(NCc2ccc(F)cc2)c1[N+](=O)[O-]
COc1ccc2cc3c(N)nn(C(=O)c4ccc(F)cc4)c3nc2c1
O=C(CSc1cccc2cccnc12)Nc1ccc(S(=O)(=O)N2CCOCC2)cc1
CCOc1cc(C)c(Cl)cc1S(=O)(=O)n1nnc2ccccc21
CCCN(CCC)c1ncnc2nc[nH]c12
Cc1ccccc1-n1nnnc1Sc1nnnn1-c1ccccc1
Cc1ccc(C(=O)O/N=C(\N)c2ccccn2)c(C)c1
CC(=O)N1CC(C)Sc2ccc(S(=O)(=O)NCCc3ccc(C)cc3)cc21 (centres undefined)
CC(=O)c1ccc(N2CCN(C(=S)Nc3ccc(Oc4ccccc4)cc3)CC2)cc1
C/C(=N\NC(=O)COc1ccccc1-c1ccccc1)c1ccccn1
O=C(N/N=C/c1ccc([N+](=O)[O-])s1)c1ccccc1Br
COc1ccccc1C(=O)Nc1nc(-c2ccc(S(=O)(=O)N3CCOCC3)cc2)cs1
CN(c1ccccc1)S(=O)(=O)c1cccc(NC(=O)c2cc(=O)c3ccccc3o2)c1
COc1ccc(NC(=O)/C(Cl)=C(/Cl)S(=O)Cc2ccccc2)cn1 (centres undefined)
C/C(=N\Nc1nc2ccccc2[nH]1)c1ccccn1
Cc1cc(Nc2nc3ccccc3nc2Cl)n(-c2ccc([N+](=O)[O-])cc2)n1
COc1ccc(CCNc2ncnc3cc(OC)c(OC)cc23)cc1OC
Oc1c(I)cc(I)c2cccnc12
O=C(Nc1nc2ccccc2n1CCOc1ccc(Cl)cc1)c1ccco1
O=C(N/N=C/c1ccccn1)c1ccc(Cl)c(Cl)c1
COc1cc(C)c(Br)cc1S(=O)(=O)NCc1ccncc1
COc1ccc(/C=C2\Sc3ccc(C(=O)N4CCN(Cc5ccccc5)CC4)cc3N(C)C2=O)cc1OC
CCCCNC(=O)c1sc(=S)n2c1[nH]c(=O)c1ccccc12
O=C(NCCc1ccccc1F)c1ccc2c(c1)OCCO2
CC(C)(C)C(=O)Nc1ccc(NC(=O)c2ccco2)nc1
O=C(c1cc(COc2cccc3cnccc23)on1)N1CCCC(CCCO)C1 (centres undefined)
CCOC(=O)c1c(N2C(=O)Nc3cc(Cl)c(Cl)cc3N2O)sc2c1CCCCC2
CCOc1cc(/C=C(/C#N)c2ccc(Cl)cc2)cc(Cl)c1OCC(=O)O
Cc1ccc(NC(=O)CSc2nn(-c3ccccc3)c(=S)s2)cc1S(=O)(=O)N(C)C
O=C(Nc1nnc(-c2ccc(F)cc2)o1)c1cc(Cl)sc1Cl
COc1ccccc1OCC(=O)OC/C(O)=C(\C#N)c1nc2ccccc2[nH]1
Cc1ccc(Cl)cc1N1CCN(C(=O)CSc2nnc3n2C(C)(C)Cc2ccccc2-3)CC1
O=[N+]([O-])c1ccc(N/N=C/c2sc(N3CCOCC3)nc2-c2ccccc2)c(S(=O)(=O)Nc2ccccc2Cl)c1
O=C(Nc1nnc(-c2ccc(F)cc2)o1)c1cccc([N+](=O)[O-])c1
O=C(NCc1cccs1)c1nc2c(nnn2Cc2ccccc2Cl)c(=O)[nH]1
COc1cc(NC(=O)c2ccccc2NS(=O)(=O)c2ccc(Cl)s2)cc(OC)c1
CN(C)c1ccnc2sc(C(N)=O)c(N)c12
N=C1SCC(=O)N1c1ncc(Cc2ccccc2Cl)s1
Cc1cc(Br)ccc1SCC(=O)OC/C(O)=C(\C#N)c1nc2ccccc2[nH]1
Cc1nnc(SCC(=O)N2CCC(c3noc4ccc(F)cc34)CC2)s1
COc1ccccc1CN(Cc1nc2ccccc2c(=O)[nH]1)S(=O)(=O)c1ccc2ccccc2c1
CC1CCc2nc(N)c(C#N)c(-c3cccnc3)c2C1 (centres undefined)
Cn1c(SC2=CS(=O)(=O)c3ccccc32)nc2ccccc21
Br.CCCCCCCCCn1ccc(=N)cc1
CC(C)n1c(CN(C)Cc2ccccc2)nc2c1c(=O)n(C)c(=O)n2C
CCCC(Oc1ccc(Br)cc1)c1nc2c3cc(OC)c(OC)cc3nc(=S)n2[nH]1 (centres undefined)
O=C(C1CCC(CNS(=O)(=O)c2cccs2)CC1)N1CCN(c2ccc(Cl)cc2)CC1 (centres undefined)
CC1Cc2ccccc2N1C(=S)NC(=O)c1cccc(Br)c1 (centres undefined)
Br.O=[N+]([O-])c1ccc(N/N=C/c2sc(N3CCOCC3)nc2-c2ccccc2)c(S(=O)(=O)Nc2ccc(Cl)cc2)c1
CCOC(=O)c1sc(N2C(=O)C(O)=C(C(=O)c3ccco3)C2c2ccco2)nc1C (centres undefined)
O=C(Nc1nnc(-c2ccco2)o1)c1ccc2ccccc2c1
CC(NC(=O)OC(C)(C)C)C(=O)Oc1cc2oc(=O)cc(-c3ccccc3)c2cc1Cl (centres undefined)
N#C/C(=C(/O)COC(=O)COc1ccc(Cl)cc1)c1nc2ccccc2[nH]1
O=C(Nc1ccc(F)cc1)c1ccc(CN2CCc3ccccc3C2)cc1
CN(c1ccccc1)S(=O)(=O)c1ccc(NC(=O)c2nc(S(C)(=O)=O)ncc2Cl)cc1
CC(=O)n1cc(N(C(=O)CCl)c2ccccc2)c2ccccc21
COc1ccc(Nc2oc(COc3ccccc3OC)nc2C#N)cc1
